The source made the active and inactive calls. Unless noted, no rule for the calls is given here.
Columns and labels:
[1] = compounds binding Alexa647 anti-His antibody – biochemical, small-molecule microarray, 635 nm fluorescence, artefact control for SMM control protein annotation, primary screen (AID 1128); settings: higher = more signal;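 also: score merges feature fluorescence with signal-to-noise for each printed compound spot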
[2] = test system: Human papillomavirus type 1a E7 protein (residues 1-88); assay: HPV1a E7 small-molecule binders, primary screen, biochemical, small-molecule microarray, residues 1-88, 635 nm (AID 1129); settings: small-molecule microarray binding, fluorescence 635 nm; higher = more signal
[3] = target: Focal adhesion kinase 1 (Homo sapiens) (UniProt Q05397); assay: PTK2 protein binding on printed compound slides – biochemical, small-molecule microarray, 635/667 nm fluorescence, BSA, DTT, primary screen (AID 1130); settings: 635 nm fluorescence, higher = more signal;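 also: composite of spot emission at 667 nm and signal to noise over triplicate slides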
Focal adhesion kinase 1 (Homo sapiens), sequence (Q05397 whole entry, looked up): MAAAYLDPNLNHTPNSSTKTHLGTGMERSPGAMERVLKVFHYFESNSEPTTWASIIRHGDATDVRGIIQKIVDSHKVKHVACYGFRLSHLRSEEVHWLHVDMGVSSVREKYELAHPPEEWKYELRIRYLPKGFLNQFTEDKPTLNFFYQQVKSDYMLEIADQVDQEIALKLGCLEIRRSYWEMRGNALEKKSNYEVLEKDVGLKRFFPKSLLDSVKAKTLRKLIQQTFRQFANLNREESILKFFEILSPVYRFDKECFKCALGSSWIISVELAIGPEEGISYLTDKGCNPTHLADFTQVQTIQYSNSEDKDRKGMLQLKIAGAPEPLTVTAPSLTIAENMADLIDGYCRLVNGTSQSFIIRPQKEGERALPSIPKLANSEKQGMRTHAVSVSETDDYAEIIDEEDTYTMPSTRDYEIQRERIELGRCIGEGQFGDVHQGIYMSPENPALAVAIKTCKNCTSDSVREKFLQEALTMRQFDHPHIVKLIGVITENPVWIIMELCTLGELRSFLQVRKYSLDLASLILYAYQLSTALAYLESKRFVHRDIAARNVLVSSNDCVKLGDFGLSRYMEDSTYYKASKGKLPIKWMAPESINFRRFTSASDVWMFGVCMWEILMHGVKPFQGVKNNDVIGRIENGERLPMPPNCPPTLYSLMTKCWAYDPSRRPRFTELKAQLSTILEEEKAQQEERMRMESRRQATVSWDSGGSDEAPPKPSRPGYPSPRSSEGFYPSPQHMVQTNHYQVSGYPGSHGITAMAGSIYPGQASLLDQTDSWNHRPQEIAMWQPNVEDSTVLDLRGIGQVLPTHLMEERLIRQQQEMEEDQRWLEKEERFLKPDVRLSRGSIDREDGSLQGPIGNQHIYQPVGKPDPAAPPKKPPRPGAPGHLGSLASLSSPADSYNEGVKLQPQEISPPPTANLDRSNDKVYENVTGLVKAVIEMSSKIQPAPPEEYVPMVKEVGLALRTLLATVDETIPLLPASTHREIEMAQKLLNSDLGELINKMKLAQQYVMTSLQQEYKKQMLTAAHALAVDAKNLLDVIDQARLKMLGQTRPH

[4] = test system: Fibrinogen (Alexa647-labelled); assay: Alexa647-fibrinogen binding to printed small molecules – biochemical, small-molecule microarray, 635/667 nm fluorescence, artefact control for SMM control-protein annotation, profiling panel (AID 1131); settings: fibrinogen-A647 binding fluorescence, higher = more signal;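 also: z-score merges 667 nm fluorescence with per-spot signal-to-noise over triplicate slides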
[5] = target: Follistatin (Homo sapiens) (UniProt P19883); assay: FST protein binding to printed compounds – biochemical, small-molecule microarray, 635/667 nm fluorescence, primary screen (AID 1132); settings: 635 nm fluorescence, higher = more signal
Follistatin (Homo sapiens), sequence (P19883 whole entry, looked up): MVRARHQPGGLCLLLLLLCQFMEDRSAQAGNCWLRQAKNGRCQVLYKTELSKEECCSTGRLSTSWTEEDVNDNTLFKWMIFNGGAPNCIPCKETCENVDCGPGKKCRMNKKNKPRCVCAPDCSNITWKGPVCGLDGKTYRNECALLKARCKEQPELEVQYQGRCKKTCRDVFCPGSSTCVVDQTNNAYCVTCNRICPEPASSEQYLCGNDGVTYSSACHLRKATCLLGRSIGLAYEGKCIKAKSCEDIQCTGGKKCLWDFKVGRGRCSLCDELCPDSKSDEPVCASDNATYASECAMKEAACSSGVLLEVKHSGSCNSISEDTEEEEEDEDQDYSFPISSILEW

[6] = target: Fibroblast growth factor 2 (Homo sapiens) (UniProt P09038); assay: basic fibroblast growth factor binding to printed compounds – biochemical, small-molecule microarray, 635/667 nm fluorescence, primary screen (AID 1133); settings: FGF2, fluorescence 635/667, higher = more signal
Fibroblast growth factor 2 (Homo sapiens), sequence (P09038 whole entry, looked up): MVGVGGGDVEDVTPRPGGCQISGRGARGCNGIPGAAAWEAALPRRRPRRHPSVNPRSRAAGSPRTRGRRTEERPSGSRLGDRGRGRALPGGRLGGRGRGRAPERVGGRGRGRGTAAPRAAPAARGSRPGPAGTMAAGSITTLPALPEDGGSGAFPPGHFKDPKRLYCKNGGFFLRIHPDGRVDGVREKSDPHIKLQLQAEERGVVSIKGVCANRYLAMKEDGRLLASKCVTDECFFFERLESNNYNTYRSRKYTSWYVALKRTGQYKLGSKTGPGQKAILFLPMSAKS

[7] = JC-1 mitochondrial potential readout, lung cancer cells – cell-based, A549, JC-1 fluorescence, basal, 24 h, 100 nL, profiling panel (AID 1138); settings: higher = more signal;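 also: A549 lung adenocarcinoma cells under basal conditions with no added stimulus; test concentration not given here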
Lefty1 = Lefty1 protein binding to printed compounds – biochemical, small-molecule microarray, 635/667 nm fluorescence, primary screen (AID 1139); settings: fluorescence 635/667, higher = more signal
[8] = test system: wheat germ agglutinin (Triticum aestivum), Alexa647-labelled; assay: Alexa647-WGA lectin binding to printed small molecules – biochemical, small-molecule microarray, 635/667 nm fluorescence, artefact control for SMM control-protein annotation, profiling panel (AID 1140); settings: WGA-A647 binding, 635 nm fluorescence, higher = more signal;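 also: score merges 667 nm feature emission with signal to noise over triplicate slides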
[9] = target: Luciferin 4-monooxygenase (Photinus pyralis) (UniProt P08659); assay: inhibition of purified Photinus pyralis luciferase – biochemical, luminescence, purified enzyme, 2006 set, primary screen (AID 1141); settings: purified firefly luciferase, SteadyGlo luminescence, 30 min; higher = more signal, called active from +8 up or from −8 down;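 also: cell-free assay with purified firefly luciferase at 100 ng per well in PBS; test concentration not given here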
Luciferin 4-monooxygenase (Photinus pyralis), sequence (P08659 whole entry, looked up): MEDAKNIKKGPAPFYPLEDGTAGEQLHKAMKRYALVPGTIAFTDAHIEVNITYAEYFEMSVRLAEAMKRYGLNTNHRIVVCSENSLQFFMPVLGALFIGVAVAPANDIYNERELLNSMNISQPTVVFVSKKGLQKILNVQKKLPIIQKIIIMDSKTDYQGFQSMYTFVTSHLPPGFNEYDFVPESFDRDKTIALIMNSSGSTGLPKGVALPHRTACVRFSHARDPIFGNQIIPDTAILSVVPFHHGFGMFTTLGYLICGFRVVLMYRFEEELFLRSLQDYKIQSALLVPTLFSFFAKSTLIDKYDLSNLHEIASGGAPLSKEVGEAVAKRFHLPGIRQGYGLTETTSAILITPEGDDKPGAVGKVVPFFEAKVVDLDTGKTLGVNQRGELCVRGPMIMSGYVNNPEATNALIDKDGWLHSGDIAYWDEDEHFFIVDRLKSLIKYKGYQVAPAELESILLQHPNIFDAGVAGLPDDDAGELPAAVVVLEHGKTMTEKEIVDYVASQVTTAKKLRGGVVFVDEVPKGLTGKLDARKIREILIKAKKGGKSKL

[10] = test system: Wnt5a (protein binding on small-molecule microarray); assay: small molecules binding Wnt5a protein – biophysical, small-molecule microarray, 635/667 nm fluorescence, primary screen (AID 1142); settings: 635 nm fluorescence, higher = more signal;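 also: fluorescence read at 667 nm with signal to noise per printed feature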
[11] = ATP-based viability of Huh7 replicon cells – cell-based, CellTiter-Glo luminescence, basal, 48 h, cytotoxicity control for HCV replication inhibitor project, primary screen (AID 1143); settings: higher = more signal, called active from +8 up or from −8 down;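 also: Huh7 hepatoma cells carrying a hepatitis C replication reporter with no stimulus; test concentration not given here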
[12] = Pseudomonas biofilm growth suppression – PAO1 strain, BacTiter-Glo luminescence, LB-PBS, primary screen (AID 1144); settings: P. aeruginosa PAO1 biofilm, 12 h, higher = more signal
[13] = basal CRE-LacZ reporter activity in PC12 – cell-based, unstimulated, primary screen (AID 1145); settings: no forskolin, luminescence, 4.5 h, higher = more signal, called active from +8 up or from −8 down
[14] = forskolin-driven CRE-LacZ activity in PC12 – cell-based, CRE-LacZ reporter, forskolin-stimulated, primary screen (AID 1146); settings: luminescence, 4.5 h, higher = more signal, called active from +8 up or from −8 down;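 also: PC12 cells with 6xCRE LacZ reporter stimulated by forskolin 10 µM; beta-galactosidase reporter signal reflecting CREB driven transcription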
[15] = target: Streptavidin (Streptomyces avidinii) (UniProt P22629); assay: compounds binding control protein streptavidin – biophysical, small-molecule microarray, 635/667 nm fluorescence, artefact control for SMM compound annotation, primary screen (AID 1147); settings: higher = more signal;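 also: signal reflects streptavidin binding to arrayed compounds as a control protein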
Streptavidin (Streptomyces avidinii), sequence (P22629 whole entry, looked up): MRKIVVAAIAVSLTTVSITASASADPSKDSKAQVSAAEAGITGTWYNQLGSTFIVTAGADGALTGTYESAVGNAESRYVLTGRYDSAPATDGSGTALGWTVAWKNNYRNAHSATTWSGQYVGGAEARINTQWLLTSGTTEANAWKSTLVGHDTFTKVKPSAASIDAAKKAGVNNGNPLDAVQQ

[16] = probe aInhba binding on compound microarray – biochemical, small-molecule microarray, 635/667 nm fluorescence, primary screen (AID 1148); settings: higher = more signal;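 also: score merges 667nm spot fluorescence with signal-to-noise for antibody binding to printed compounds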
Torsin-1A (Homo sapiens) [17] = target: Torsin-1A (Homo sapiens) (UniProt O14656); assay: TOR1A wild-type binding on microarray – cell lysate, small-molecule microarray, lysate, 635/667 nm, primary screen (AID 1149); settings: COS7 hTOR1A-WT lysate, 635 nm fluorescence, higher = more signal
Torsin-1A (Homo sapiens), sequence (O14656 whole entry, looked up): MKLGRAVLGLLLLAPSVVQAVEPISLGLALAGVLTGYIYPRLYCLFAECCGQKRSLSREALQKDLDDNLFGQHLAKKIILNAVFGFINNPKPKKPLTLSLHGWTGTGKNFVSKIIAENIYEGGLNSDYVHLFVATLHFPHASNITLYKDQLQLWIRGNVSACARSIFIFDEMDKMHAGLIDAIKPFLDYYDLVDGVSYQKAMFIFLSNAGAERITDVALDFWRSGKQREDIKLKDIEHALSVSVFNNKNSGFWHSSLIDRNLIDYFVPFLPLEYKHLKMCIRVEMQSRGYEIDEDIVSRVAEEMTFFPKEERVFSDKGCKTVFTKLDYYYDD

Torsin-1A (Homo sapiens) [18] = target: Torsin-1A (Homo sapiens) (UniProt O14656); assay: torsin A mutant lysate binding on microarrays – cell lysate, small-molecule microarray, COS7 lysate, 635/667 nm fluorescence, primary screen (AID 1150); settings: COS7 hTOR1A mutant lysate, 635 nm fluorescence, higher = more signal;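 also: score pools 667 nm emission and signal to noise measuring lysate protein binding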
[19] = test system: Sonic hedgehog protein (Shh); assay: Sonic hedgehog microarray binding compounds – biochemical, small-molecule microarray, 635/667 nm fluorescence, primary screen (AID 1151); settings: 635 nm fluorescence, higher = more signal;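 also: Shh protein binding to compounds spotted on small-molecule microarray slides; score combines spot fluorescence intensity with signal-to-noise across triplicate slides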

Compound	composite z-score [1]	composite z-score [2]	composite z-score [3]	composite z-score [4]	composite z-score [5]	composite z-score [6]	z-score [7]	composite z-score (Lefty1)	composite z-score [8]	z-score [9]	composite z-score [10]	z-score [11]	z-score [12]	z-score [13]	z-score [14]	composite z-score [15]	composite z-score [16]	composite z-score (Torsin-1A (Homo sapiens) [17])	composite z-score (Torsin-1A (Homo sapiens) [18])	composite z-score [19]
O=C(c1ccccc1)N1C(=O)[C@@]2(Cc3ccccc31)N=C(c1ccc(OCCCO)cc1)O[C@H]2c1ccccc1	1.39	1.21	1.23	0.657	1.4	1.45	-1.02	0.856	0.811	-1.14 (inactive)	0.54	-4.44 (inactive)	0.849 (inactive)	1.11 (inactive)	1.28 (inactive)	0.353	0.346	0.388	1.01	1.27
O=C1C[C@@](C(=O)NCCN2CCOCC2)(c2ccc([N+](=O)[O-])cc2)[C@@H](c2ccc(CO)cc2)N1CC12CC3CC(CC(C3)C1)C2	2.5	1.25	0.296	0.904	1.34	1.13	-0.712	0.646	1.09	-0.988 (inactive)	0.455	-5.78 (inactive)	0.881 (inactive)	1.62 (inactive)	-0.0481 (inactive)	0.379	0.0154	0.179	1.21	1.37
CN1C=C(C(=O)OCCS(C)(=O)=O)C(C(=O)OCCS(C)(=O)=O)=CC(c2ccc(CO)cc2)=CC1C1CC1 (stereo not given)	-0.281	0.138	0.0684	0.28	0.126	-0.101	1.48	0.53	0.922	-1.5 (inactive)	0.0929	-0.95 (inactive)	0.706 (inactive)	-0.205 (inactive)	-0.507 (inactive)	-0.0005	0.149	0.738	0.5	0.457
CC(=O)NCCCC[C@@H]1NC(=O)[C@@H]2C[C@H](C(=O)NCCCCCNC(=O)CS)[C@H](c3cccc(OCCO)c3)N2C1=O	2	-0.516	-0.612	-1.07	1.32	0.94	-0.763	1.1	0.0847	-0.125 (inactive)	-0.149	-1.12 (inactive)	-0.617 (inactive)	-1.48 (inactive)	-1.4 (inactive)	-0.526	-0.101	0.653	0.541	1.62
CCCC#C[Si](O[C@H](CC)c1cn(Cc2cccc(Cl)c2)nn1)(C(C)C)C(C)C	0.849	0.87	-0.442	0.684	0.357	0.54	-0.264	0.467	0.686	-0.786 (inactive)	0.227	-1 (inactive)	-0.618 (inactive)	-0.505 (inactive)	-0.558 (inactive)	0.379	0.192	0.882	0.244	0.773
COCCOC(=O)N1C(=O)[C@@]2(c3cc(C#CCC(C(=O)OC)C(=O)OC)ccc31)[C@H](c1ccccc1OCCO)N1[C@H](c3ccccc3)[C@H](c3ccccc3)OC(=O)[C@H]1[C@@H]2C(=O)NC[C@H](O)c1ccccc1	1.33	1.15	0.9	0.749	1.37	1.83	-0.671	1.41	0.339	-0.182 (inactive)	0.851	-4.23 (inactive)	0.166 (inactive)	-0.195 (inactive)	2.22 (inactive)	0.0919	0.158	0.555	0.389	1.98
O=C(CS)NCCCCCCNC(=O)[C@@H]1C[C@@H]2C(=O)N[C@@H](Cc3ccccc3)C(=O)N2[C@@H]1c1cccc(OCCO)c1	3.09	1.23	0.385	0.54	1.33	1.76	-0.714	0.823	0.1	-1.09 (inactive)	0.879	0.0037 (inactive)	-0.614 (inactive)	-0.134 (inactive)	-0.112 (inactive)	0.253	-0.163	1.1	1.48	1.49
COC(=O)[C@@]1(Cc2ccc(OC)cc2)[C@H]2c3cc(C(=O)N4CCCC4)n(CCN4CNCC4=O)c3C[C@H]2CN1C(=O)c1ccccc1	3.25	1.16	1.06	0.326	-1.02	-0.48	-0.0456	-0.899	0.949	-0.119 (inactive)	2.12	-0.508 (inactive)	-0.12 (inactive)	0.201 (inactive)	-0.0971 (inactive)	-0.002	1.59	0.294	0.0178	-1.14
[N-]=[N+]=NCc1ccccc1C[C@]1(C(=O)N2CCCCC2)N=C(c2ccc(OCCCO)cc2)O[C@H]1c1ccccc1N=[N+]=[N-]	2.87	1.23	1.71	0.984	0.887	-0.0521	-0.756	-0.0342	1	-9.69 (active)	0.0151	-5.01 (inactive)	-0.799 (inactive)	-0.333 (inactive)	-1.69 (inactive)	1.46	0.127	0.333	1.03	-0.27
O=C1C[C@]2(c3ccc([N+](=O)[O-])cc3)C(=O)N(CC(F)(F)F)c3cc(CO)ccc3[C@H]2N1C1CCCCC1	-1.55	-0.15	0.114	-0.603	-1.13	-0.808	0.673	-1.44	-0.288	-1 (inactive)	-0.446	0.465 (inactive)	1.43 (inactive)	-0.412 (inactive)	-0.496 (inactive)	-0.463	-0.0598	-0.628	-0.611	-0.444

From PubChem BioAssay
